# Source: PubChem BioAssay (NCI)
# This is part of a sample that, as a whole, favours compounds with a hit. Of some 83,000 tested, about 20% had one in any assay.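 Method: cells in 96-well plates; compound added at one concentration; 48 h incubation; percent growth measured; values under 10 scored active.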 A number with no mark means an inactive call. Activity calls are given as the source filed them.
# How the values were obtained:
# Assay in all cases: NCI-60 one-dose screen, 48 h (100 = growth as untreated, 0 = no growth, -100 = all killed)
# Conditions in all cases: 10 µM unless noted
# [1] = test system: T-47D breast
# [2] = test system: BT-549 breast
# [3] = test system: MDA-MB-435 melanoma
# [4] = test system: SW-620 colon
# [5] = test system: MCF7 breast
# [6] = test system: HCT-116 colon
# [7] = test system: HCC-2998 colon
# [8] = test system: KM12 colon
Compound,growth [1],growth [2],growth [3],growth [4],growth [5],growth [6],growth [7],growth [8]
COc1cc(-c2ccc(-c3ccc(C(=N)N)nc3)s2)cc(OC)c1OC,66.2%,89.8%,37.1%,29.2%,-1.33% (active),0.952% (active),12.1%,49.1%
CC(C)CCC[C@@H](C)[C@H]1CCC2C3=CCC4C(=O)C=CC(=O)C4C3CC[C@@]21C (stereo partly specified),-18.9% (active),-1.63% (active),5.05% (active),-10.1% (active),8.65% (active),-75.5% (active),12.4%,7.56% (active)
CCCCOC(=O)c1ccc(NC(=O)C(C)N2CCOCC2)cc1 (stereo unspecified),107%,86.6%,113%,101%,106%,77.6%,102%,109%
O=C(NCCN1CCC(O)CC1)c1cc2c(o1)C(=O)c1ccccc1C2=O,-44.6% (active),-94.4% (active),-91.8% (active),-78.3% (active),-69.7% (active),-81.5% (active),-92.9% (active),-89.3% (active)
Cc1nc(Nc2cccc(NC(=O)Nc3ccc(Cl)cc3)c2)c2ccccc2n1,71.2%,101%,79.3%,46.7%,78.1%,67.1%,106%,69.7%
CCOC(=O)N1CCc2c(sc3c2C(=O)N[C@H](c2ccc(OC)cc2)N3)C1,79%,108%,98.7%,99.6%,97.7%,93.3%,104%,102%
O=S(=O)(NCCNc1cc(-c2c(-c3cccc(O)c3)nc3sccn23)ccn1)c1ccc(Cl)cc1,26%,50.2%,24.8%,89.2%,47.8%,57.4%,102%,59.6%
O=C1/C(=C/c2ccc([N+](=O)[O-])cc2)COc2ccc(O)c(O)c21,-5.74% (active),24.3%,0.103% (active),-40.6% (active),8.42% (active),-34.3% (active),-77.8% (active),-55.3% (active)
COc1cccc(/C=C2\COc3ccc(O)cc3C2=O)c1OC,74.8%,57.8%,19.7%,30.5%,12.2%,34.3%,94.1%,7.8% (active)
Cc1ccc2c(n1)C(=O)C(Oc1ccc(F)cc1)=CC2=O,40%,85.4%,101%,84.7%,81.1%,90.8%,108%,101%
CC/C=C/[C@@H]1C=C[C@@H]2CCC[C@H]2[C@@H]1CC[C@H](O)[C@H](C)N,-45.4% (active),85.9%,-89.3% (active),-67.2% (active),-85.8% (active),-76.2% (active),-88.6% (active),-85.1% (active)
CCCCCCCSc1ccc(C(=O)O)cc1,107%,112%,96%,105%,84.3%,99.3%,114%,116%
C/C(Cc1ccc(Cl)cc1)=C(/c1ccc(Cl)cc1)c1ccc(OCCN(C)C)cc1,47.9%,103%,44.6%,-32.4% (active),11%,16.5%,1.6% (active),27.9%
O=c1cc(-c2ccc(OCc3ccccc3)cc2)oc2c(I)c(OCc3ccccc3)cc(OCc3ccccc3)c12,104%,101%,102%,106%,101%,95.8%,105%,91.8%
Cc1ccc(NC(=O)C(Cl)Cl)cc1,96.6%,110%,107%,106%,94.6%,96.5%,115%,104%
C=CCN1C(=O)[C@]2(SC1=S)[C@H](c1cccc(Cl)c1)CN(C)[C@]21C(=O)NC2C=CC(Cl)=C[C@H]21 (stereo partly specified),15.6%,34.1%,55.1%,30.8%,16.9%,33.4%,78.2%,64.1%

Compound,growth [1],growth [2],growth [3],growth [4],growth [5],growth [6],growth [7],growth [8]
Cc1c(C(=O)O)nnn1-c1nccs1,90.4%,96.4%,96.2%,94%,99.6%,89.5%,113%,98.8%
NC(=O)c1c(NC(=O)c2ccc(C(F)(F)F)cc2Cl)sc2c1CCC(=O)C2,-21.2% (active),-33.2% (active),-42% (active),-49.7% (active),5.41% (active),-56.9% (active),-6.6% (active),-56.7% (active)
CC(C)OCCCNCC(=O)Nc1ccc(S(=O)(=O)c2ccc(NC(=O)CNCCCOC(C)C)cc2)cc1,103%,102%,101%,87.6%,85.8%,81.3%,73.8%,99.8%
N#Cc1c(-c2ccccc2)nc(SCC2CO2)nc1N1CCOCC1 (stereo unspecified),15.4%,11.4%,69.3%,84.4%,44.8%,95%,101%,87.1%
O=C(Nc1ccccc1Cl)OCCN1CCOCC1,101%,72.2%,107%,104%,105%,73.8%,99.6%,102%
COc1cc(C(=O)Nc2cc(O)c(CC=C(C)C)c(O)c2)cc2c1O[C@]1(C)CC[C@@H](O)C(C)(C)[C@H]1C2,3.79% (active),29.6%,24.9%,7.03% (active),6.62% (active),13.2%,7.4% (active),18.2%
Clc1ccc(/C=C/c2nc(Nc3ccc(Cl)cc3)c3ccccc3n2)cc1,91.2%,107%,109%,103%,80.9%,99.1%,106%,109%
CCNCCNc1cc(-c2ccc(C#N)cc2)c(C#N)c2nc3ccccc3n12,37.5%,40.4%,13.9%,-30.2% (active),57.8%,-27.2% (active),41%,29%
O=[N+]([O-])c1ccccc1C(O)Cc1ccc2ccccc2n1 (stereo unspecified),88.6%,109%,103%,96.7%,83.2%,93%,114%,87.6%
C=C(C)C1CCC(=C)C2CCC3(C)OC12/C=C(/COC(C)=O)CCC3O (stereo unspecified),112%,78.6%,98.7%,106%,96.8%,103%,106%,117%
CN(CCCCCCCCNc1ccnc2ccccc12)Cc1ccc(-c2ccc(-c3ccc(C#N)cc3)s2)cc1,-33.6% (active),-30.1% (active),-91.6% (active),-76.3% (active),-76.5% (active),-86.5% (active),-89.6% (active),-68.6% (active)
O=C1c2cccc3c(-c4ccc(-c5nc6c7ccccc7c7ccccc7c6[nH]5)cc4)ccc(c23)C(=O)N1CCN1CCNCC1,67.5%,95.4%,100%,25.2%,-6.7% (active),-12.3% (active),85.5%,21.6%
Cc1nc(Nc2ccc(NC(=S)Nc3ccccc3)cc2)nc2nc(Nc3ccc(S(=O)(=O)O)cc3)[nH]c(=O)c12,87.3%,61%,105%,116%,102%,103%,118%,120%
CC(C)c1ccc(C(=O)OC(=O)c2ccc(C(C)C)cc2)cc1,95.3%,87.9%,97%,114%,98.1%,97.4%,102%,123%
COc1cc(/C=C/c2nc(Nc3ccc(S(=O)(=O)Nc4cc(C)on4)cc3)c3ccccc3n2)ccc1O,58.4%,107%,-44.1% (active),39.1%,30.7%,54.6%,81.9%,31.8%
O=C1C=CC(=Nc2cc(Br)c(O)c(Br)c2)C=C1,70.7%,55.1%,36.1%,46.4%,40.1%,43.5%,102%,94.7%
